SMILES strings stand for the structures. “And” between values parts separate entries of the source, which are not always exact repeats. Equal values may be shown once. Results filed as inconclusive are left out. Some structures have more than one record in an assay (separate samples or runs), and their calls can disagree. The source made the active and inactive calls. The call rests on the fitted dose curve; in most records, active means well fitted curve in the direction sought with a large enough effect; inconclusive means small, poorly fitted or top-dose-only effect, or another doubt; inactive means no such curve, though single readings can be large; an effect the other way counts as inactive or inconclusive.

In assay [1] the target is Glutathione peroxidase 1 (Homo sapiens) (UniProt P07203). Briefly: Primary qHTS Assay for Inhibitors of Recombinant Selenoprotein Glutathione Peroxidase 1 (GPX1) (AID 1845191). Further: nearly all actives have a fitted effect of over 65% in size. Further: potency means the concentration at half of the fitted maximal effect. On activity, negative = inhibition: on the % scale 0 is the no-effect control and ±100 the full control effect. Summed up: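 GR-coupled readout: NADPH consumption tracked by fluorescence, ex 340/em 450 nm, at t=0 and after 15 min at RT. Final mix 10 nM GPX1, 1 mM GSH, 0.5 mM CHP, 0.5 mM NADPH, 100 nM GR, 0.01% BSA, following 30 min enzyme–compound preincubation.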
For orientation: Quantitative high-throughput screening tests each substance at several concentrations.

Assay [2] has as its target Phospholipid hydroperoxide glutathione peroxidase GPX4 (Homo sapiens) (UniProt P36969). Description: Primary qHTS Assay for Inhibitors of Recombinant Selenoprotein Glutathione Peroxidase 4 (GPX4) (AID 1845192). Further: nearly all actives have a fitted effect of over 65% in size. Further: potency means the concentration at half of the fitted maximal effect. On activity change, negative = inhibition: series mostly up to about 50 µM; on the % scale 0 is the no-effect control and ±100 the full control effect. Summed up: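 Steps: GPX4 plus compound, 30 min RT; add GR/GSH/NADPH master mix; start with cumene hydroperoxide; read 340/450 nm fluorescence at 0 and 15 min. Finals were 200 nM GPX4, 1 mM GSH, 0.5 mM CHP, 0.5 mM NADPH, 100 nM GR.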

The target in assay [3] is Luciferin 4-monooxygenase (Photinus pyralis) (UniProt P08659). Briefly: Primary firefly luciferase (FLuc) qHTS assay for identification of artifact compounds. (AID 1845220). Further: nearly all actives have a fitted effect of over 60% in size.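 On activity change, negative = inhibition: series mostly up to about 54 µM; plate controls were DMSO vehicle for no effect and no enzyme for full effect.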 The note with it: outcome: dose series up to 54.1 µM unless noted. In outline: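 D-luciferin and ATP (10 uM each, final) in Tris acetate buffer pH 7.6 were incubated with compounds for 15 min at room temperature. The reaction was started with 10 nM Photinus pyralis luciferase and luminescence read after 5 min. Percent inhibition was fitted to a 4-parameter Hill equation.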

Assay [4] in a line: Primary fluorescence-based thiol-reactive (MSTI) qHTS assay for identification of artifact compounds. (AID 1845221).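 Further: series mostly up to about 54 µM; thiol-reactive compounds lower the probe fluorescence signal; nearly all actives have a fitted effect of over 65% in size.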 In outline:
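Compounds were incubated 1 h at room temperature in the dark with the MSTI probe (4 uM) in PBS pH 7.4, 2% DMSO. Signals were normalized between Acetyl-MSTI and MSTI.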

The test system of assay [5] is Nanoluciferase (engineered Oplophorus gracilirostris luciferase). Description: Primary Nanoluciferase (NLuc) qHTS assay for identification of artifact compounds. (AID 1845222).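 Further: series mostly up to about 54 µM; 0% = DMSO and -100% = no enzyme.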 In outline:
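Diluted conditioned medium from NLuc-expressing S16 cells treated with compounds for 15 min at room temperature, then Nano-Glo substrate added; luminescence read after 5 min. Percent inhibition versus no-enzyme and DMSO controls fitted to 4-parameter Hill equation.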

The nature of assay [6]: Quantitative High-Throughput drug screen in 47 multiple myeloma cell lines against the NCATS MIPE library collection: Delta47_JCRB cell viability assay (AID 1918925; further: nearly all actives have a fitted effect of over 45% in size; further: potency means the concentration at half of the fitted maximal effect). Summed up:
(§1)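 CellTiter-Glo luminescence (ATP) after 48 h compound exposure, 37C/5% CO2; 500 cells/well; MIPE 4.0 approved/investigational drugs pinned in; DMSO = 100%, media only = 0% viability.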

Assay [7] is described as follows: Quantitative High-Throughput drug screen in 47 multiple myeloma cell lines against the NCATS MIPE library collection: EJM_DSMZ cell viability assay (AID 1918926; further: nearly all actives have a fitted effect of over 30% in size; further: potency means the concentration at half of the fitted maximal effect). Summed up: as §1
Assay [8] is described as follows: Quantitative High-Throughput drug screen in 47 multiple myeloma cell lines against the NCATS MIPE library collection: AMO1_DSMZ cell viability assay (AID 1918927; further: nearly all actives have a fitted effect of over 30% in size; further: potency means the concentration at half of the fitted maximal effect). Summed up: as §1
Assay [9] is described as follows: Quantitative High-Throughput drug screen in 47 multiple myeloma cell lines against the NCATS MIPE library collection: ARP1_JJKsccF8 cell viability assay (AID 1918928; further: nearly all actives have a fitted effect of over 40% in size; further: potency means the concentration at half of the fitted maximal effect). Summed up: (§2)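 CellTiter-Glo luminescence after 48 h exposure gives viability, scaled between DMSO-only (100%) and media-only (0%) controls. Library compounds are pinned onto 500 myeloma cells per well, incubated at 37C with 5% CO2.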

Assay [10] in a line: Quantitative High-Throughput drug screen in 47 multiple myeloma cell lines against the NCATS MIPE library collection: ARD_JJKsccE7 cell viability assay (AID 1918929; further: potency means the concentration at half of the fitted maximal effect). In outline: as §1
A short description of assay [11]: Quantitative High-Throughput drug screen in 47 multiple myeloma cell lines against the NCATS MIPE library collection: Karpas620_DSMZ cell viability assay (AID 1918959). Further: nearly all actives have a fitted effect of over 30% in size. In outline:
(§3)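 Steps: seed 500 cells per well; pin-transfer MIPE 4.0 library; incubate 48 h at 37C, 5% CO2, humidified; add CellTiter-Glo, 5 min room temperature; read luminescence.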

Assay [12] in a line: Quantitative High-Throughput drug screen in 47 multiple myeloma cell lines against the NCATS MIPE library collection: KMM1_JCRB cell viability assay (AID 1918960). Further: nearly all actives have a fitted effect of over 30% in size. Further: potency means the concentration at half of the fitted maximal effect. Summed up: as §2
A short description of assay [13]: Quantitative High-Throughput drug screen in 47 multiple myeloma cell lines against the NCATS MIPE library collection: FR4_PLB cell viability assay (AID 1918924; further: nearly all actives have a fitted effect of over 35% in size; further: potency means the concentration at half of the fitted maximal effect). In outline: as §3
The nature of assay [14]: Primary redox qHTS assay for identification of artifact compounds. (AID 1845223). Summed up: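 Redox-cycling detection via DTT (250 uM final) oxidation coupled to Amplex Red (25 uM)/HRP (250 mU/mL) in HBSS. 15 min preincubation plus 30 min after DTT, room temperature. Ex/Em 525/598 nm; 4-parameter Hill fit against DMSO and 10 uM DA3003.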

Sequence of Glutathione peroxidase 1 (Homo sapiens) (P07203 whole entry, looked up): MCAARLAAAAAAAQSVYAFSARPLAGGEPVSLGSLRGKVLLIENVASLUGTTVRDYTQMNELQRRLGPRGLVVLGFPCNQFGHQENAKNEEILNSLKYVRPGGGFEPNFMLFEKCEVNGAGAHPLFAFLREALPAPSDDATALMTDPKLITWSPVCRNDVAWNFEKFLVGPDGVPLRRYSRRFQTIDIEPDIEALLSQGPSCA
Sequence of Phospholipid hydroperoxide glutathione peroxidase GPX4 (Homo sapiens) (P36969 whole entry, looked up): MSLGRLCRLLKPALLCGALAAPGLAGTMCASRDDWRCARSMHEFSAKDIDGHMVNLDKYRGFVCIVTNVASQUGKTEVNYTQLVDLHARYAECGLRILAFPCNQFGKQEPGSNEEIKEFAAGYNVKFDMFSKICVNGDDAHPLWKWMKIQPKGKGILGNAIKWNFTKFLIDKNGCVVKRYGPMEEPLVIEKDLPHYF

On to `O=c1c(C2CC(c3ccc(-c4ccc(Br)cc4)cc3)Cc3ccccc32)c(O)sc2ccccc12` (configuration not stated), for which the Potency in assay [1] is 22.7 µM (active). In addition, the Potency result in assay [2] was “inactive”.

For `C[C@]12CC[C@@H]3c4ccc(OC(=O)N(CCCl)CCCl)cc4CC[C@H]3[C@@H]1CC[C@@H]2OP(=O)(O)O`, the Potency entry in assay [1], in [6], in [7], in assay [8], in [9] and in [10] was “inactive” each time. For the same molecule, the Potency entry in assay [11] and in assay [12] was “inactive” in each case. The Potency entry in assay [2] is “inactive and 12.6 µM (active)”. Further, the result in [3], in assay [4] and in assay [5] was inactive.

For `COC(=O)C(c1ccccc1)C1CCCCN1` (configuration not stated), the Potency result in [1] and in assay [2] was “inactive” throughout.

In the case of `C[C@](O)(CS(=O)(=O)c1ccc(F)cc1)C(=O)Nc1ccc(C#N)c(C(F)(F)F)c1`, the Potency entry in assay [1] and in assay [2] was “inactive” throughout. Besides, the Potency in assay [13] was 14.8 µM (active); in [6] it was 0.372 µM (active); in assay [7] it was 0.372 µM (active); in [8] it was 0.662 µM (active); in assay [9], 18.7 µM (active); in [10] it was 1.05 µM (active). For the same molecule, the Potency in assay [12] was 8.33 µM (active).

For `C[C@@H](N)[C@@H](O)c1ccccc1`, the Potency result in assay [2] was “inactive”.

In the case of `CCOC(=O)CC(SP(=S)(OC)OC)C(=O)OCC` (configuration not stated), in assay [2], the Potency entry was “inactive”.

`CC(C)(C)NCC(O)c1cc(Cl)c(N)c(C(F)(F)F)c1` (configuration not stated): the Potency entry in [1] and in [2] was “inactive” each time.

On to `C=CCN1C[C@H](C)N([C@H](c2ccc(C(=O)N(CC)CC)cc2)c2cccc(OC)c2)C[C@H]1C`, for which the values for the outcome in [1] and in assay [3] were “inactive [at 9.52 µM]” and “inactive [at 11.6 µM]”, respectively. In assay [2], the activity change, negative = inhibition was -0.741% [at 9.73 µM] (inactive). In addition, in assay [4], the activity change, negative = thiol reactive was 24.3% [at 11.5 µM] (inactive). The activity, negative = inhibition in assay [5] is 1.52% [at 11.6 µM] (inactive). For the same molecule, in assay [14], the redox activity (% of DA3003) is 9.33% [at 11.5 µM] (inactive).

On to `CC(C)C[C@H](CN)CC(=O)O`, for which the Potency entry in assay [1], in assay [2], in assay [13], in assay [6], in [7] and in assay [8] was “inactive” in each case. Also, the Potency result in assay [9], in [10], in assay [11] and in [12] was “inactive” in each case.

Consider `O=c1oc2ccccc2c(O)c1Cc1c(O)c2ccccc2oc1=O`, for which the Potency entry in [1] and in assay [2] was “inactive” each time.

`CC(C)NC(C)C`: the Potency entry in assay [1] and in assay [2] was “inactive” in each case.

With `CCc1cc2c(s1)-n1c(C)nnc1CN=C2c1ccccc1Cl`, the Potency entry in [1] and in assay [2] was “inactive” each time.

Take `C[C@]12CCC(=O)C=C1CC[C@@H]1[C@@H]2CC[C@]2(C)C(=O)CC[C@@H]12`: the Potency result in assay [1] and in assay [2] was “inactive” throughout.

In the case of `C[C@]12CC[C@H]3[C@@H](CC[C@@]45O[C@H]4C(O)=C(C#N)C[C@]35C)[C@H]1CC[C@H]2O`, the Potency entry in [1], in [2], in [7], in assay [8], in [9] and in assay [11] was “inactive” throughout. Besides, the Potency result in assay [12] was “inactive”.

With `CC(=O)OCC1=C(C(=O)O)N2C(=O)[C@@H](N)[C@H]2SC1`, the Potency in assay [1] was 12.8 µM (active). The molecule was called inactive in assay [3] and in [5].

With `C[C@]12Cc3cn[nH]c3C[C@@H]1CC[C@@H]1[C@@H]2CC[C@@]2(C)[C@H]1CC[C@]2(C)O`, the Potency result in assay [1] and in [2] was “inactive” throughout.

As to `C[C@]12CCC(=O)C=C1CC[C@@H]1[C@H]3CC[C@](C)(O)[C@@]3(C)CC[C@@H]12`, in assay [12], the Potency was 10.8 µM (active).

Take `O=C(Nc1ccc(Br)cc1)c1cc(Br)cc(Br)c1O`: the Potency entry in [2] was “inactive”.

For the molecule `C[C@]12CC[C@@H]3c4ccc(OC(=O)N(CCCl)CCCl)cc4CC[C@H]3[C@@H]1CC[C@@H]2O`, the Potency result in assay [1] and in assay [2] was “inactive” throughout.

In the case of `C=CCC1(C(C)CC)C(=O)NC(=O)NC1=O` (configuration not stated), the Potency entry in assay [1] and in assay [2] was “inactive” in each case.

Regarding `C=C(C)[C@H]1CN[C@H](C(=O)O)[C@H]1CC(=O)O`, the Potency entry in assay [1] and in [2] was “inactive” each time.

On to `CCC(CC)(CNC(=O)CCCO)c1cccc(OC)c1`, for which the Potency result in [1] and in assay [2] was “inactive” each time.

With `COP(=S)(OC)Oc1ccc(SC)c(C)c1`, the Potency entry in assay [1] and in assay [2] was “inactive” in each case.

`Clc1ccc(C(c2ccc(Cl)cc2)C(Cl)(Cl)Cl)cc1`: the Potency entry in assay [1] and in [2] was “inactive” each time.

As for `C[C@]12CC[C@H]3[C@@H](CCC4=CC(=O)CC[C@@H]43)[C@@H]1CC[C@@H]2OC(=O)CCc1ccco1`, the Potency result in [1] and in [2] was “inactive” each time.

Regarding `COP(=S)(OC)SCN1C(=O)c2ccccc2C1=O`, in assay [2], the Potency entry is “inactive”.

For `Nc1ccc([As](=O)(O)O)cc1`, the Potency entry in assay [1] and in assay [2] was “inactive” in each case.

In the case of `C#CC(O)(C=CCl)CC` (configuration not stated), the Potency result in assay [1] and in assay [2] was “inactive” each time.

For `O=C(O)CCCc1ccc(N(CCCl)CCCl)cc1`, the Potency entry in assay [1], in [2], in [7], in assay [8], in assay [10] and in [11] was “inactive” throughout. Further, the Potency entry in assay [12] was “inactive”.

As to `COc1cc(OC)c(OC)cc1C=O`, the Potency entry in assay [13], in assay [6], in assay [7], in [8], in assay [9] and in assay [10] was “inactive” in each case. The Potency entry in assay [11] and in assay [12] was “inactive” throughout.

With `CN1C(=O)COc2c(C(=O)NC3CN4CCC3CC4)cc(Cl)cc21` (configuration not stated), the Potency entry in [1], in [2], in assay [13], in assay [6], in assay [7] and in [11] was “inactive” throughout. In [12], the Potency result was “inactive”.

As to `COC1CC(=C(c2cccs2)c2cccs2)C[N+](C)(C)C1` (configuration not stated), the Potency entry in assay [1] and in assay [2] was “inactive” each time.

As to `CN1C(=O)NC(=O)C(C)(C2=CCCCC2)C1=O` (configuration not stated), the Potency result in assay [1] and in assay [2] was “inactive” throughout.

(Values after PubChem BioAssay (NCATS).)
